From PubChem BioAssay (EPA / NIEHS)
Results filed as inconclusive are left out. The source made the active and inactive calls. The calls were made as follows, unless noted: active = hit-call score of the fitted dose curve at least 0.9, where 1 is the maximum; inconclusive = response in the unintended direction; inactive = score below 0.9.

Experiments:
[1] = target: T1, Thyroid hormone receptor alpha (Rattus norvegicus) + Thyroid hormone receptor beta (Rattus norvegicus) (UniProt P18113+P63059); assay: TOX21_TR_LUC_GH3_Antagonist_Followup: Tox21 GH3 Thyroid Hormone Receptor Antagonism Luciferase Follow-Up Assay (AID 2283942)
Experimental: TOX21_TR_LUC_GH3_Agonist_Followup is a secondary assay for the TOX21_TR_LUC_GH3_Agonist assay. TOX21_TR_LUC_GH3_Agonist_Followup is a cell-based, single-readout assay that uses GH3, a rat pituitary gland cell line, with measurements taken at 28 hours after chemical dosing in a 1536-well plate.TOX21_TR_LUC_GH3_Antagonist_Followup is one of one assay component(s) measured or calculated from the TOX21_TR_LUC_GH3_Antagonist_Followup assay. It is designed to make measurements of luciferase induction, a form of inducible reporter, as detected with bioluminescence signals by CellTiter-Glo Luciferase-coupled ATP quantitation technology.Data from the assay component TOX21_TR_LUC_GH3_Antagonist_Followup was analyzed into 1 assay endpoint. This assay endpoint, TOX21_TR_LUC_GH3_Antagonist_Followup, was analyzed in the positive analysis fitting direction relative to DMSO as the negative control and baseline of activity. Using a type of inducible reporter, gain-of-signal activity can be used to understand changes in the reporter gene as they relate to the gene THRA and THRB in the GH3 cell line using a luciferase reporter. Furthermore, this assay endpoint can be referred to as a primary readout, because the performed assay has only produced 1 assay endpoint. This assay endpoint is designated followup because it was a confirmatory screen following the primary qHTS assay. […]

THRB (gene 7068) [2] = target: THRB (gene 7068) (UniProt P10828); assay: TOX21_TRB_BLA_Antagonist_Followup_ratio: Tox21 Thyroid Hormone Receptor beta Antagonism Beta-lactamase (BLA) Follow-Up Assay, Ratio (AID 2283958)
In short: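 Using charcoal-stripped 2% FBS medium, human TRβ-LBD/GAL4 reporter HEK293T cells received test compounds for 18 h. The endpoint is the cleaved-to-uncleaved substrate ratio (460/530 nm).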

[3] = TOX21_TRB_BLA_Antagonist_Followup_viability: Viability Assessment in the Tox21 Thyroid Hormone Receptor beta Antagonism Beta-lactamase (BLA) Follow-Up Assay (AID 2283961)
In short: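 TRβ-bla HEK293T (human TRβ LBD fused to GAL4 DBD), 3,000 cells/well, 2% charcoal-stripped FBS, phenol red-free medium; 18 h compound exposure, 37C; CellTiter-Glo 30 min RT; luminescence, loss-of-signal readout.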

THRB (gene 7068) [4] = target: THRB (gene 7068) (UniProt P10828); assay: TOX21_TRB_COA_Antagonist_Followup_ratio: Tox21 Thyroid Hormone Receptor beta Antagonism through Coactivator Recruitment Follow-Up Assay, Ratio (AID 2283967)
In short: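 GST-TRb LBD 5.0 nM + 0.10% BSA, compound added; fluorescein-SRC-2 peptide 200 nM, Tb-anti-GST Ab 2 nM. TR-FRET, ex 340 / em 520:495 ratio. Norm: DMSO 0%, T3 100%.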

[5] = target: T1, Thyroid hormone receptor alpha (Rattus norvegicus) + Thyroid hormone receptor beta (Rattus norvegicus); assay: TOX21_TR_LUC_GH3_Agonist_Followup: Tox21 GH3 Thyroid Hormone Receptor Agonism Luciferase Follow-Up Assay (AID 2283939)
In short: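 Agonist-mode confirmatory run: 15 concentrations (5 nM to 92 uM final) on GH3 rat pituitary cells, 24 h at 37C/5% CO2, T3 as positive control. Luminescence read with ONE-Glo after 30 min.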

THRA (gene 7067) = THRA (gene 7067) (UniProt P10827); assay: TOX21_TRA_COA_Agonist_Followup_ratio: Tox21 Thyroid Hormone Receptor alpha Agonism through Coactivator Recruitment Follow-Up Assay, Ratio (AID 2283948; active = hit-call score of the fitted dose curve at least 0.9, where 1 is the maximum; inactive = score below 0.9)
In short: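 Follow-up specificity assay in which TRα ligand-binding domain, expressed as a GST fusion, recruits a fluorescein-labelled SRC-2 peptide. Energy transfer from a terbium anti-GST antibody gives the acceptor/donor ratio, fitted upward relative to DMSO.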

THRB (gene 7068) [6] = target: THRB (gene 7068) (UniProt P10828); assay: TOX21_TRB_COA_Agonist_Followup_ratio: Tox21 Thyroid Hormone Receptor beta Agonism through Coactivator Recruitment Follow-Up Assay, Ratio (AID 2283963; active = hit-call score of the fitted dose curve at least 0.9, where 1 is the maximum; inactive = score below 0.9)
In short: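 GST-TRb LBD 5.0 nM + 0.10% BSA + cpd; add fluorescein-SRC-2 200 nM / Tb anti-GST Ab 2 nM; TR-FRET ex 340, em 520:495; norm DMSO 0%, T3 100%.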

[7] = TOX21_PR_BLA_Followup_Agonist_viability: Viability Assessment in the Tox21 HEK293 Progesterone Receptor (PR) Agonism Beta-lactamase Follow-Up Assay (AID 2283935);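 also: signal loss means lower viability so actives are cytotoxic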
In short: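 Viability is read as CellTiter-Glo luminescence, where loss of signal indicates cytotoxicity. The cells are PR-UAS-bla HEK293T given compounds for 16 hr at 37C and 5% CO2, in the same wells used for the bla readout.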

[8] = TOX21_PR_BLA_Followup_Antagonist_viability: Viability Assessment in the Tox21 HEK293 Progesterone Receptor (PR) Antagonism Beta-lactamase Follow-Up Assay (AID 2283936);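 also: cells exposed to compound with R5020 agonist for 16 h; hits lower the luminescence signal meaning cytotoxicity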
In short: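 PR-UAS-bla HEK293T cells in medium with 2% charcoal-stripped FBS were treated with compounds plus R5020 for 16 hr at 37C. After the beta-lactamase read, CellTiter-Glo was added to the same wells and luminescence read after 30 min at room temperature.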

PGR (gene 5241) = PGR (gene 5241) (UniProt P06401); assay: TOX21_PR_LUC_Followup_Antagonist: Tox21 HEK293 Progesterone Receptor (PR) Antagonism Luciferase Follow-Up Assay (AID 2283938);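 also: curve fitted upward as signal gain over DMSO baseline despite antagonist label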
In short: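 Cells are grown 5 days in charcoal-stripped-FBS assay medium, plated, left 5 h, then dosed with compound and incubated 16 h. ONE-Glo reagent is added and luminescence read after 30 min.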

Measured: outcome

Sequence of THRB (gene 7068) (P10828 whole entry, looked up, the tested form may be a part): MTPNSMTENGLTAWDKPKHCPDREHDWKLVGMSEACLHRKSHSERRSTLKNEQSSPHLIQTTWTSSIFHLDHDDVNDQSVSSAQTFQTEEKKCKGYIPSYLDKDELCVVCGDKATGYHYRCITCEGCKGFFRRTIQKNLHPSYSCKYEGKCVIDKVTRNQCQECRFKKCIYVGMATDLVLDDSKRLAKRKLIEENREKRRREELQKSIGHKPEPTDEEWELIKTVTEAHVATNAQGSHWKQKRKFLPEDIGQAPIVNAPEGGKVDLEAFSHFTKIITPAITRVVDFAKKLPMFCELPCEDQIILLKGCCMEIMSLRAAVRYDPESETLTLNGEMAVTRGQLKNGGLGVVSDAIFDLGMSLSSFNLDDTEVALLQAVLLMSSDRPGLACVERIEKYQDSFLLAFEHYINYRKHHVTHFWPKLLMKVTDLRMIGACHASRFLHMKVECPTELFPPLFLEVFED
T1 sequence (P63059 whole entry, looked up): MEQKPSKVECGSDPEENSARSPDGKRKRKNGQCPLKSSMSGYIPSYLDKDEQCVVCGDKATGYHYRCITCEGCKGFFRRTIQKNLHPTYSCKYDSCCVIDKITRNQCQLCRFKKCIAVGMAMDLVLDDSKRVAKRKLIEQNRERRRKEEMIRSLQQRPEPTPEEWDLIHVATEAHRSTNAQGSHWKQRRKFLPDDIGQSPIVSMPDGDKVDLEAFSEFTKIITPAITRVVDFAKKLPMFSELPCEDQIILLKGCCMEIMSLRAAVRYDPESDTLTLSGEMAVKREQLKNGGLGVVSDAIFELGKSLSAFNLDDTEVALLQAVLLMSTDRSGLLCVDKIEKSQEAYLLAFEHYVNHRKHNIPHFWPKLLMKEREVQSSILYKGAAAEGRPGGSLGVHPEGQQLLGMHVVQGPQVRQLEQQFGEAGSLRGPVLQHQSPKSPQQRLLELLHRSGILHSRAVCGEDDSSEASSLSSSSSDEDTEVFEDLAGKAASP
T1 sequence (P18113 whole entry, looked up): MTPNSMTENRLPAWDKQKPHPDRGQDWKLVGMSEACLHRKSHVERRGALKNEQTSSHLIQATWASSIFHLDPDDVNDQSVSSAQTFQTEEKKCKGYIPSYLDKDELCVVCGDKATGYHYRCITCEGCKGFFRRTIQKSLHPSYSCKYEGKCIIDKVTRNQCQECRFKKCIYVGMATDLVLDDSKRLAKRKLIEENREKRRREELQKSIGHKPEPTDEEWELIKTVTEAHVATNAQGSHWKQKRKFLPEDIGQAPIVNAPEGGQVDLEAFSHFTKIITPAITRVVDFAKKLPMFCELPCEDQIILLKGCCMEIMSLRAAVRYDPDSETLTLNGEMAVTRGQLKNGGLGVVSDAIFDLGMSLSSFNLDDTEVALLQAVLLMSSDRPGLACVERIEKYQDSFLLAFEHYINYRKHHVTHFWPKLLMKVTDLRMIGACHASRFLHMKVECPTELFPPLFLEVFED
Sequence of THRA (gene 7067) (P10827 whole entry, looked up, the tested form may be a part): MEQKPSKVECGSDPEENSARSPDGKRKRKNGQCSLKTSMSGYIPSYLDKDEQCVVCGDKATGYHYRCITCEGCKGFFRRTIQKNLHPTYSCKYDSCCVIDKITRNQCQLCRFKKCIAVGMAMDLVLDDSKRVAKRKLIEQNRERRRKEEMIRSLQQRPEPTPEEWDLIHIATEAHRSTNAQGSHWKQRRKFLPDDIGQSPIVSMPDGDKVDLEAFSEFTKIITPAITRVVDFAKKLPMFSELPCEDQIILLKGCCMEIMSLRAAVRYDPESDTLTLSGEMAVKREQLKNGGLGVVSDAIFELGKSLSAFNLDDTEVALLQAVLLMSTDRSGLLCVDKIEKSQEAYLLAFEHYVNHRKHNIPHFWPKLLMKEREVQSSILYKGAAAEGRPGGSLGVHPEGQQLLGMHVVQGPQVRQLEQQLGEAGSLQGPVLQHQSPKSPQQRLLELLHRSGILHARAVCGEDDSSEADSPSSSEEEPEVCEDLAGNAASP
Sequence of PGR (gene 5241) (P06401 whole entry, looked up): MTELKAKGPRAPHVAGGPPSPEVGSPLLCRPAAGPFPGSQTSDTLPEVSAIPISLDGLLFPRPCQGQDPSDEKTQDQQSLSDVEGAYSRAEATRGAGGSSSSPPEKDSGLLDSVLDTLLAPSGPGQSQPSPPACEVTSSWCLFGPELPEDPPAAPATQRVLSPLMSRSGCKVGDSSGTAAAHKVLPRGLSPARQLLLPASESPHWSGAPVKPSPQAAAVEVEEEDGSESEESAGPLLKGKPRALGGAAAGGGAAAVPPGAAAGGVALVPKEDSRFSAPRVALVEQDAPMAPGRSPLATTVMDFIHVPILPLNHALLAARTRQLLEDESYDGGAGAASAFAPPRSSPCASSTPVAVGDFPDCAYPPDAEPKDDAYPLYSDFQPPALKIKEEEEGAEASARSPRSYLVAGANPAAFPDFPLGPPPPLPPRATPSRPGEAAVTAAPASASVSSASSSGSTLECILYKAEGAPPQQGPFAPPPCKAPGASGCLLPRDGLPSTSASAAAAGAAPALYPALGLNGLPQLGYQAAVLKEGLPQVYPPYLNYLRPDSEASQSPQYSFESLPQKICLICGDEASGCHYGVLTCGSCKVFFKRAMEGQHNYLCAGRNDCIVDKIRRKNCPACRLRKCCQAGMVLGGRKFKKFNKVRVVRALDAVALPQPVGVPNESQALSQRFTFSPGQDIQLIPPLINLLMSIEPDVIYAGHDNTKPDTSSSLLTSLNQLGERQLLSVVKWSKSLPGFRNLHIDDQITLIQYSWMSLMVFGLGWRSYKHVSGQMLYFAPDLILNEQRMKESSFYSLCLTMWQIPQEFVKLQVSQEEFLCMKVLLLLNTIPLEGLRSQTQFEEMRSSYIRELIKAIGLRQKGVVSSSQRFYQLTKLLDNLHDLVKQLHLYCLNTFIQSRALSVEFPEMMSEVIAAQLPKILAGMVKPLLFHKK

Nc1nc(Cl)nc2c1ncn2[C@H]1C[C@H](O)[C@@H](CO)O1
inactive: [1] | THRB (gene 7068) [2] | [3] | THRB (gene 7068) [4]

Cc1occc(=O)c1O
inactive: [5] | THRA (gene 7067) | THRB (gene 7068) [6]

CC(=O)[C@@]1(O)CC[C@H]2[C@@H]3CCC4=CC(=O)CC[C@]4(C)[C@H]3CC[C@@]21C
inactive: [7] | [8] | PGR (gene 5241)
